# According to article PMC4336329 (PLoS ONE, 2015):
# Screen size: about 310,000 compounds; about 14,000 (4.5%) showed an effect of 50% or more. The effect is printed as a negative number. The sample as a whole holds a higher share of strong results than the screen did.
# Target: human ether-à-go-go-related gene (hERG) potassium channel (human, UniProt Q12809)
# Assay: primary screen, population patch clamp on CHO cells stably expressing hERG; higher = less effect of the substance
# 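Further: peak tail current of the secondary pulse compared with the same well before compound.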
# Sequence of human ether-à-go-go-related gene (hERG) potassium channel (Q12809 whole entry, looked up): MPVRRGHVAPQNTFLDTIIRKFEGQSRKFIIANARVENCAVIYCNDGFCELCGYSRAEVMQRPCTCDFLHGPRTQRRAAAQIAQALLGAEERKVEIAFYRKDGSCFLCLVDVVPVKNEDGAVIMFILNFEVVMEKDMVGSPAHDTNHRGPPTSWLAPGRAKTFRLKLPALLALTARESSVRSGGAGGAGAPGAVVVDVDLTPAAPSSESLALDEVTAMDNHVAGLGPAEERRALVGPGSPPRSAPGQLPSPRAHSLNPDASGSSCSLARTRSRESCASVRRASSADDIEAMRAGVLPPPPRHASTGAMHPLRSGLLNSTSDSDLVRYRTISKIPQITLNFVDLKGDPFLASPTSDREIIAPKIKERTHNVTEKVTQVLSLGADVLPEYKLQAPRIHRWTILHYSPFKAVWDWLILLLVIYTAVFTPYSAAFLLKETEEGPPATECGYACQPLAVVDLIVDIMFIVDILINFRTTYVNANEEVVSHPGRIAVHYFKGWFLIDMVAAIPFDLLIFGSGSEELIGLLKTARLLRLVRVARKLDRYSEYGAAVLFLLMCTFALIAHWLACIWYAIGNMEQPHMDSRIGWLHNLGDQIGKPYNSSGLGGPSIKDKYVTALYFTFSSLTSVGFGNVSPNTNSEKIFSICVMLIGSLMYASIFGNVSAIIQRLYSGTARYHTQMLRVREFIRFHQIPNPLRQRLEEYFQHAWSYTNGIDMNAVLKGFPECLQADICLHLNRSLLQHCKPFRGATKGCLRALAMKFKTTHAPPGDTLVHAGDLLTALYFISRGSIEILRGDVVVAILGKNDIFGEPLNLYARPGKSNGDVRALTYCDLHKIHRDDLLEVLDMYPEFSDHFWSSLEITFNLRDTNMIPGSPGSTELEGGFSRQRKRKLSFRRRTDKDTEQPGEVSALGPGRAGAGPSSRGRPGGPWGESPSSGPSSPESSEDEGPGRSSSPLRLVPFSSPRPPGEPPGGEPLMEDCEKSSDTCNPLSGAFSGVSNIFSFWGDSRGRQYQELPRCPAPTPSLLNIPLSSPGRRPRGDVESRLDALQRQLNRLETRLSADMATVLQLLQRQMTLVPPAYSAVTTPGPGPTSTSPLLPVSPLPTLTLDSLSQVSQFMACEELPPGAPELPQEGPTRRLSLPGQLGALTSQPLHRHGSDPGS
row,SMILES,"hERG current change (%, negative = inhibition) at 10uM [%]"
1,Cc1cnccc1CN(C)Cc1cn(C)nc1-c1ccc(Oc2ccccc2)cc1,-27.4
2,O=C(O)C1CCCCC1C(=O)Nc1nc(-c2ccc(Cl)s2)cs1 (stereo not drawn),13.7
3,COc1cc(SC)ccc1C(=O)N1CCN(c2ccc(O)cc2)CC1,-34.2
4,Cc1ccccc1OCC(O)CN1CCN(CC(O)COc2ccccc2C)C(C)C1.O=C(O)C(=O)O (stereo not drawn),-70.8
5,Cc1ccnc(NC(=O)c2cccc(S(=O)(=O)N3CCOCC3)c2)c1,-18.9
6,O=C(CSc1nnc(-c2cccnc2)n1Cc1ccco1)c1ccc(Cl)c(Cl)c1,-45.2
7,CCN(CC)CCCNC(=O)C1c2ccccc2C(=O)N(CCOC)C1c1ccc(F)cc1 (stereo not drawn),14.9
8,COc1ccc(CCn2c(=N)c(C(=O)NCc3ccco3)cc3c(=O)n4cccc(C)c4nc32)cc1,-75.6
9,O=C(C1CCN(S(=O)(=O)c2ccc(Br)s2)CC1)N1CCN(c2ccccc2)CC1,-10.5
10,CNC(=O)CSc1nccn1Cc1ccc(Cl)cc1,-64.9
11,O=C(NCCS(=O)(=O)N1CCN(c2ccccc2F)CC1)c1ccc(Br)cc1,4.45
12,CCCN(CCC)CCNC(=O)C1CCN(Cc2nc(-c3ccc(Cl)cc3)oc2C)CC1,-60.6
13,CCCCN(c1ccccc1)S(=O)(=O)c1cccc(C(=O)O)c1,5.27
14,O=C(NNS(=O)(=O)c1ccc(C(F)(F)F)cc1)c1cnn(-c2ccccc2)c1C(F)(F)F,11.5
15,Cc1ccc2[nH]c(=O)c(CN(CCCN(C)C)C(=O)Nc3ccc(F)cc3)cc2c1,-70.7
16,CCOc1cc(/C=C(/C#N)c2nc3ccccc3[nH]2)ccc1OCc1ccc(C(=O)O)o1,3.75
17,COc1ccc(CC2(CCc3ccncc3)C(=O)NC(=O)NC2=O)cc1,22.5
18,Cc1ccc(C(=O)CCC(=O)Nc2ccccc2C)cc1C,15
19,O=C(c1ccco1)N1CCN(Cc2c(F)cccc2Cl)CC1,-9.87
20,CC(=O)n1cc(CO)c2ccccc21,9.03
21,N#Cc1ccc(OCC(=O)OCC(=O)Nc2cc(C(F)(F)F)ccc2N2CCOCC2)cc1,-57.7
22,O=C(O)c1cc(NC(=O)c2cccc(C(=O)Nc3cc(C(=O)O)cc(C(=O)O)c3)c2)cc(C(=O)O)c1,15.8
23,COc1ccc(/C=C/CN2CCC(n3nccc3NC(=O)C3CC3)CC2)cc1,-72.7

row,SMILES,"hERG current change (%, negative = inhibition) at 10uM [%]"
1,O=C(NCCCN1CCc2ccccc2C1)Nc1ccc(Br)cc1,-71.7
2,CC1=C(C(N)=O)C(c2cccs2)n2nc(-c3cccc(Cl)c3)nc2N1 (stereo not drawn),-24.9
3,COC(C[C@H]1O[C@H]1C(=O)[C@H](C)OCc1ccccc1)OC,14.5
4,O=C(COc1ccc(Cl)cc1)Nc1cccc(-c2ccc3nncn3n2)c1,-51.9
5,CC1CN(S(=O)(=O)c2cccs2)CC(C)O1 (stereo not drawn),-3.7
6,CCOC(=O)N1CCN(c2nc(-c3ccccc3)c3ccccc3n2)CC1,5.1
7,CCOc1nc(NCCN2CCOCC2)nc(NC(C)C)n1,-9.84
8,Cc1c(CN2CCN(CC(C)C)C(CCO)C2)[nH]c2ccc(Cl)cc12 (stereo not drawn),-34.4
9,Cc1cc(NC(=O)CSc2ccc3nnc(-c4cccc(F)c4)n3n2)no1,-14.3
10,CCS(=O)(=O)NCC(c1cccnc1)N1CCN(c2ccccc2OC)CC1 (stereo not drawn),0.421
11,O=C(NC1CCCC1)C(c1cccnc1)N(C(=O)c1csnn1)C1CC1 (stereo not drawn),4.97
12,O=C1CCCc2ccccc2N1Cc1cccc(Cl)c1,-16.3
13,Cc1cc(Cn2nc(-c3ccccc3)cc2C(=O)NCC2CC2)on1,9.32
14,CN(CC(=O)NCc1cccnc1)S(=O)(=O)c1ccc(F)cc1,21.3
15,CCOC(=O)c1c(NC(=O)c2cccnc2)sc(C(C)=O)c1C,-5.09
16,CCn1nc(C(=O)Nc2cccc(S(=O)(=O)N3CCCC3)c2)c2ccccc2c1=O,-22.3
17,CCOC(=O)c1c(NC(=O)C2CCCCC2)sc2c1CCN(C(C)C)C2.Cl,-81.6
18,CC1CN(c2nc3c(c(=O)n(Cc4ccc(Cl)c(Cl)c4)c(=O)n3C)n2C)CC(C)O1 (stereo not drawn),-35.7
19,CC(C)(C)NC(=O)CCN(/N=C/c1ccccc1F)C1=NS(=O)(=O)c2ccccc21,15.7
20,Cl.O=C(Nc1cccc(Cl)c1)NC1CCN(C2CCCCC2)C1 (stereo not drawn),-56.6
21,CCN(C(=O)Cc1c(C(=O)O)n(C)c2ccccc12)c1cc(OC)ccc1OC,11.9
22,Cn1c(Cn2nnc3ccccc32)nnc1SCC(=O)N1c2ccccc2CCc2ccccc21,-23.6
